Usually AC50 stands for the concentration at which the activity in the assay is half-maximal.

Activity calls are given as the source filed them. How the source made its calls: active means hit-call score of the fitted dose curve at least 0.9, where 1 is the maximum; inactive means score below 0.9.

Read-out in experiment [1]: Macrophage colony-stimulating factor (MCSF), CSF1 (gene 1435)
As to the kind of experiment: BSK_hDFCGF_MCSF: BioMAP Diversity Plus: hDFCGF Assay for Macrophage colony-stimulating factor (MCSF) Biomarker Activity (AID 2283060). The settings on record: primary human foreskin fibroblasts; actives raise or lower the signal. An outline of the steps:
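fibroblasts (human foreskin, primary), 24 h post-dose; M-CSF by ELISA; bidirectional fit, DMSO = baseline.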

The nature of experiment [2]: BSK_hDFCGF_SRB: Viability Assessment in the BioMAP Diversity Plus: hDFCGF Assay (AID 2283061).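 Further: cells exposed to compound for 24 h before the read.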 To be noted: primary human foreskin fibroblasts. Summed up:
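SRB-based viability read on primary human skin fibroblasts at 24 h: TCA fixation, 0.1% dye, 560 nm. Gain or loss of signal is fitted against the DMSO negative control.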

Read-out in experiment [3]: TIMP metallopeptidase inhibitor 1 (TIMP1), TIMP1 (gene 7076)
Briefly: BSK_hDFCGF_TIMP1: BioMAP Diversity Plus: hDFCGF Assay for TIMP metallopeptidase inhibitor 1 (TIMP1) Biomarker Activity (AID 2283062). To be noted: primary human foreskin fibroblasts; actives raise or lower the signal. Summed up:
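Bidirectional curve fitting against DMSO baseline yielded this endpoint, based on ELISA detection of TIMP-1 in primary human foreskin fibroblasts exposed to compound for 24 h.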

Read-out in experiment [4]: Matrix Metallopeptidase 1 (MMP1), MMP1 (gene 4312)
Briefly: BSK_hDFCGF_MMP1: BioMAP Diversity Plus: hDFCGF Assay for Matrix Metallopeptidase 1 (MMP1) Biomarker Activity (AID 2283064). To be noted: primary human foreskin fibroblasts; actives raise or lower the signal. Summed up:
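MMP1 levels quantified by ELISA 24 h after dosing human dermal fibroblast cultures, with parallel SRB total-protein staining for overt cytotoxicity. Data fitted in both directions against DMSO baseline.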

Read-out in experiment [5]: Vascular cell adhesion molecule 1 (VCAM1), VCAM1 (gene 7412)
As to the kind of experiment: BSK_hDFCGF_VCAM1: BioMAP Diversity Plus: hDFCGF Assay for Vascular cell adhesion molecule 1 (VCAM1) Biomarker Activity (AID 2283065). The settings on record: primary human foreskin fibroblasts; actives raise or lower the signal. Summed up:
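Measured after 24 h chemical treatment of primary human skin fibroblasts, VCAM-1 was detected by ELISA and concentration-response analysed in both directions versus DMSO vehicle.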

Read-out in experiment [6]: Plasminogen activator inhibitor-1 (PAI1), SERPINE1 (gene 5054)
Briefly: BSK_hDFCGF_PAI1: BioMAP Diversity Plus: hDFCGF Assay for Plasminogen activator inhibitor-1 (PAI1) Biomarker Activity (AID 2283066). The settings on record: primary human foreskin fibroblasts; actives raise or lower the signal. Summed up:
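Human skin fibroblast cultures receive chemical for 24 h before PAI-1 is measured by ELISA; signal changes are fitted bidirectionally against DMSO-treated wells.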

Read-out in experiment [7]: Intercellular Adhesion Molecule 1 (ICAM1), ICAM1 (gene 3383)
Briefly: BSK_KF3CT_ICAM1: BioMAP Diversity Plus: KF3CT Assay for Intercellular Adhesion Molecule 1 (ICAM1) Biomarker Activity (AID 2283067). The settings on record: primary human keratinocytes with fibroblasts; actives raise or lower the signal. Summed up: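 Bidirectional curve fitting against a DMSO baseline was applied to ICAM-1 ELISA signal from primary human skin co-cultures harvested 24 h after treatment, with SRB staining of parallel wells for overt cytotoxicity.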

Read-out in experiment [8]: Interferon-gamma inducible Protein 10 (IP10), CXCL10 (gene 3627)
Briefly: BSK_KF3CT_IP10: BioMAP Diversity Plus: KF3CT Assay for Interferon-gamma inducible Protein 10 (IP10) Biomarker Activity (AID 2283068). To be noted: primary human keratinocytes with fibroblasts; actives raise or lower the signal. Summed up:
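In a primary skin co-culture of keratinocytes and fibroblasts, IP-10 is quantified by ELISA at 24 h after dosing. SRB staining of parallel wells monitors overt toxicity. Curves are fitted both directions against DMSO.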

Experiment [9] is described as follows: BSK_KF3CT_SRB: Viability Assessment in the BioMAP Diversity Plus: KF3CT Assay (AID 2283069).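 Further: total protein by sulforhodamine B staining as a cytotoxicity measure; read 24 h after compound addition.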 To be noted: primary human keratinocytes with fibroblasts. Summed up:
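Cytotoxicity was gauged by SRB staining (0.1% SRB, 10% TCA fixation, 560 nm) of parallel cultures at 24 h. The cells were primary human skin keratinocytes co-cultured with fibroblasts, and activity was fitted in both directions against DMSO.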

Read-out in experiment [10]: Interleukin-1 alpha (IL1a), IL1A (gene 3552)
Briefly: BSK_KF3CT_IL1a: BioMAP Diversity Plus: KF3CT Assay for Interleukin-1 alpha (IL1a) Biomarker Activity (AID 2283070). The settings on record: primary human keratinocytes with fibroblasts; actives raise or lower the signal. An outline of the steps: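 IL-1a was detected by ELISA 24 h after chemical treatment of a co-culture of human skin keratinocytes and foreskin fibroblasts. Gain or loss of signal was fitted against the DMSO baseline.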

Read-out in experiment [11]: TIMP metallopeptidase inhibitor 2 (TIMP2), TIMP2 (gene 7077)
Briefly: BSK_KF3CT_TIMP2: BioMAP Diversity Plus: KF3CT Assay for TIMP metallopeptidase inhibitor 2 (TIMP2) Biomarker Activity (AID 2283071). To be noted: primary human keratinocytes with fibroblasts; actives raise or lower the signal. Summed up: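 Measurements come from ELISA detection of TIMP-2 at 24 hours in a dosed human keratinocyte and foreskin fibroblast co-culture. DMSO serves as negative control and baseline.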

Read-out in experiment [12]: C-C motif chemokine 2 (Homo sapiens) (UniProt P13500)
Briefly: BSK_KF3CT_MCP1: BioMAP Diversity Plus: KF3CT Assay for Monocyte Chemoattractant Protein 1 (MCP1/CCL2) Biomarker Activity (AID 2283073). The settings on record: primary human keratinocytes with fibroblasts; actives raise or lower the signal. Summed up: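 Biomarker MCP-1 is measured by ELISA in primary human keratinocytes co-cultured with foreskin fibroblasts, 24 h after chemical treatment; DMSO serves as the negative control and activity baseline.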

Read-out in experiment [13]: Matrix Metallopeptidase 9 (MMP9), MMP9 (gene 4318)
Briefly: BSK_KF3CT_MMP9: BioMAP Diversity Plus: KF3CT Assay for Matrix Metallopeptidase 9 (MMP9) Biomarker Activity (AID 2283074).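 On AC50: MMP9 protein level quantified by ELISA in the co-culture.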 To be noted: primary human keratinocytes with fibroblasts; actives raise or lower the signal. An outline of the steps: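 MMP-9 quantified by ELISA after 24 h chemical treatment of primary human skin keratinocyte/fibroblast co-cultures; gain or loss fitted against DMSO, with parallel SRB staining (0.1% SRB, 560 nm) for overt cytotoxicity.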

Read-out in experiment [14]: urokinase plasminogen activator (uPA), PLAU (gene 5328)
Briefly: BSK_KF3CT_uPA: BioMAP Diversity Plus: KF3CT Assay for urokinase plasminogen activator (uPA) Biomarker Activity (AID 2283075). To be noted: primary human keratinocytes with fibroblasts; actives raise or lower the signal. An outline of the steps: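 ELISA read-out of uPA 24 h after dosing human skin keratinocytes co-cultured with foreskin fibroblasts. Signal change fitted both ways relative to DMSO; sulforhodamine B on parallel cultures marks overt cytotoxicity.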

Read-out in experiment [15]: CD40, CD40 (gene 958)
As to the kind of experiment: BSK_LPS_CD40: BioMAP Diversity Plus: LPS Assay for CD40 Biomarker Activity (AID 2283076). The settings on record: primary human HUVEC with PBMC; actives raise or lower the signal. Summed up:
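Using a multiplexed primary human co-culture (umbilical vein endothelium plus PBMC), CD40 was read by ELISA 24 h after dosing, with cytotoxicity tracked by sulforhodamine B staining of parallel cultures and activity fitted bidirectionally versus DMSO.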

Read-out in experiment [16]: E-selectin (Homo sapiens) (UniProt P16581)
Briefly: BSK_LPS_Eselectin: BioMAP Diversity Plus: LPS Assay for Eselectin Biomarker Activity (AID 2283077). To be noted: primary human HUVEC with PBMC; actives raise or lower the signal. Summed up:
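Dose chemical onto LPS-driven HUVEC/PBMC co-culture; after 24 h, run ELISA for E-selectin; fit up- and down-going responses relative to DMSO control.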

Read-out in experiment [17]: Interleukin-8 (IL8), CXCL8 (gene 3576)
Briefly: BSK_LPS_IL8: BioMAP Diversity Plus: LPS Assay for Interleukin-8 (IL8) Biomarker Activity (AID 2283078). To be noted: primary human HUVEC with PBMC; actives raise or lower the signal. An outline of the steps: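 In this LPS system, chemical-treated human umbilical vein endothelium/PBMC co-cultures were harvested at 24 h for IL-8 ELISA.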

A short description of experiment [18]: BSK_LPS_SRB: Viability Assessment in the BioMAP Diversity Plus: LPS Assay (AID 2283079).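 Further: total protein by sulforhodamine B absorbance as a cytotoxicity measure; measured one day after compound addition; fitted in both directions against DMSO so loss or gain of signal counts.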 To be noted: primary human HUVEC with PBMC. An outline of the steps:
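Cytotoxicity endpoint in human endothelial–PBMC co-culture: 24 h exposure, then SRB (0.1%) staining, 560 nm read.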

Read-out in experiment [19]: Transforming growth factor beta 1 (TGFb1), TGFB1 (gene 7040)
Briefly: BSK_KF3CT_TGFb1: BioMAP Diversity Plus: KF3CT Assay for Transforming growth factor beta 1 (TGFb1) Biomarker Activity (AID 2283072). The settings on record: primary human keratinocytes with fibroblasts; actives raise or lower the signal. An outline of the steps: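 TGF-b1 ELISA on a 24 h dosed co-culture of human keratinocytes and foreskin fibroblasts; cytotoxicity tracked in parallel cultures by SRB staining.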

Chain of E-selectin (Homo sapiens) (P16581 whole entry, looked up): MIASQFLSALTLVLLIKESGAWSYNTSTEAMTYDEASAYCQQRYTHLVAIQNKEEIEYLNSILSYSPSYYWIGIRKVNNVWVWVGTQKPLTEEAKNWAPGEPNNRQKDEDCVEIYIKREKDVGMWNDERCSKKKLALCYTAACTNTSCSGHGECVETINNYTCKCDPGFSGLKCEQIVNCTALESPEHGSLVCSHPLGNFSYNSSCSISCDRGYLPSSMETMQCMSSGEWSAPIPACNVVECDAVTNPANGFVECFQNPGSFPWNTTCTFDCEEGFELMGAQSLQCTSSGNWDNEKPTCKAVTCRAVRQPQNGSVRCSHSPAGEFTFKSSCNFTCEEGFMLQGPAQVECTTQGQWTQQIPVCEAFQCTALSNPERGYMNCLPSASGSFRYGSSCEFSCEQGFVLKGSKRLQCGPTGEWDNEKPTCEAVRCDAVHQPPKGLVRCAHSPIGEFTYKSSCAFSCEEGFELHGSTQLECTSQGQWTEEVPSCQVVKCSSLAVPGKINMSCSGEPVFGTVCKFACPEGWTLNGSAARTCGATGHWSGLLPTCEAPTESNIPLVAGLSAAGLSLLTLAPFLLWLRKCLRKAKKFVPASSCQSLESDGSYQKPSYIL

`OCCCC(F)(F)C(F)(F)C(F)(F)F`: the outcome in experiment [1], in experiment [2], in [3], in experiment [4], in experiment [5] and in experiment [6] was inactive. In addition, the outcome in [7], in [8], in experiment [9], in [10], in experiment [11] and in [12] was inactive. Besides, the outcome in experiment [13], in [14], in experiment [15], in experiment [16], in experiment [17] and in experiment [18] was inactive.

In the case of `O[Si](c1ccccc1)(c1ccccc1)c1ccccc1`, the concentration at half-maximal activity (AC50) is 5.61 µM (active) in [1]; 5.35 µM (active) in [2]; 5.43 µM (active) in experiment [6]; 10.3 µM (active) in [11]; 20 µM (active) in experiment [19]; 6.74 µM (active) in experiment [13]. Also, the AC50 in [15] was 24.4 µM (active); in experiment [18], 28.6 µM (active). The result in [3], in [4], in experiment [5], in experiment [7], in experiment [8] and in experiment [9] was inactive. Moreover, the result in experiment [10], in [12], in experiment [14], in [16] and in [17] was inactive.

In the case of `CCCCCCCCC(F)(F)C(F)(F)C(F)(F)C(F)(F)C(F)(F)C(F)(F)F`, the outcome in experiment [1], in experiment [2], in experiment [3], in [4], in experiment [5] and in experiment [6] was inactive. Also, the result in [8], in [9], in experiment [10], in experiment [11], in experiment [12] and in experiment [13] was inactive. Further, the result in [15], in experiment [16], in [17] and in experiment [18] was inactive.

Consider `OCC(F)(F)C(F)(F)C(F)(F)F`, for which the outcome in experiment [1], in experiment [2], in experiment [3], in experiment [4], in [5] and in experiment [6] was inactive. Besides, the outcome in experiment [8], in experiment [9], in experiment [10], in [11], in [12] and in experiment [13] was inactive. Further, the outcome in experiment [15], in experiment [16], in [17] and in [18] was inactive.

In the case of `O=S(=O)(O)C(F)(F)C(F)(F)C(F)(F)C(F)(F)C(F)(F)C(F)(F)C(F)(F)F`, the result in experiment [1], in [2], in experiment [3], in experiment [4], in [5] and in experiment [6] was inactive. The result in [7], in [8], in experiment [9], in [10], in experiment [11] and in [12] was inactive. Besides, the result in [13], in [14], in [15], in experiment [16], in experiment [17] and in [18] was inactive.

On to `C=C(C)C(=O)OCC(F)(F)C(F)(F)C(F)(F)F`, for which the result in experiment [1], in [2], in experiment [3], in [4], in experiment [5] and in experiment [6] was inactive. For the same molecule, the result in experiment [8], in experiment [9], in experiment [10], in experiment [11], in [12] and in experiment [13] was inactive. The result in experiment [15], in experiment [16], in [17] and in [18] was inactive.

For `O=C(CC(=O)C(F)(F)C(F)(F)F)C(F)(F)F`, the outcome in experiment [1], in experiment [2], in [3], in experiment [4], in experiment [5] and in experiment [6] was inactive. Moreover, the outcome in experiment [7], in experiment [8], in experiment [9], in experiment [10], in [11] and in [12] was inactive. The result in experiment [13], in experiment [15], in experiment [16], in [17] and in [18] was inactive.

For the molecule `FC(F)(F)C(F)(F)C(F)(F)C(F)(F)C(F)(F)C(F)(F)C(F)(F)C(F)(F)CCS`, the result in [1], in experiment [2], in experiment [3], in [4], in [5] and in experiment [6] was inactive. Further, the outcome in experiment [8], in experiment [9], in experiment [10], in experiment [11], in experiment [12] and in experiment [13] was inactive. Moreover, the outcome in experiment [15], in experiment [16], in [17] and in [18] was inactive.

`O=C(O)C(F)(F)C(F)(F)OC(F)(F)F`: the result in experiment [1], in [2], in experiment [3], in experiment [4], in experiment [5] and in [6] was inactive. Moreover, the result in experiment [7], in experiment [8], in experiment [9], in experiment [10], in [11] and in experiment [12] was inactive. Also, the outcome in experiment [13], in experiment [15], in [16], in experiment [17] and in experiment [18] was inactive.

The values above are taken from PubChem BioAssay (EPA / NIEHS).
